In the supplement of paper PMC3334620:
Over roughly 33,000 sequences, “E-score (-0.5 to 0.5)” has its median near -0.054; the highest 2% begin near 0.39. The entries come from a sample that favours the highest values as a whole.

What follows are sequences tested against Ylr278c (UniProt Q05854) (assay: PBM E-score (8-mer binding enrichment) (E-score (-0.5 to 0.5)); higher = stronger / more preferred TF binding). Conditions: protein concentration: 200 nM; construct: GST-DNA-binding domain.
Description: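 Universal 'all 10-mer' protein binding microarrays (Agilent AMADID 015681) probed with GST-tagged S. cerevisiae TFs (full-length or DBD) made by in vitro transcription/translation (PURExpress), about 100-200 nM. Bound TF was detected with fluorescent anti-GST. Each ungapped 8-mer (which stands for itself and its reverse complement) is scored by the PBM enrichment score (E-score), a modified Wilcoxon-Mann-Whitney statistic from -0.5 to +0.5, computed with the Universal PBM Analysis Suite. Scale: above 0.35 generally sequence-specific binding.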

Chain of UniProt Q05854 (Q05854 whole entry, the tested form may be a part): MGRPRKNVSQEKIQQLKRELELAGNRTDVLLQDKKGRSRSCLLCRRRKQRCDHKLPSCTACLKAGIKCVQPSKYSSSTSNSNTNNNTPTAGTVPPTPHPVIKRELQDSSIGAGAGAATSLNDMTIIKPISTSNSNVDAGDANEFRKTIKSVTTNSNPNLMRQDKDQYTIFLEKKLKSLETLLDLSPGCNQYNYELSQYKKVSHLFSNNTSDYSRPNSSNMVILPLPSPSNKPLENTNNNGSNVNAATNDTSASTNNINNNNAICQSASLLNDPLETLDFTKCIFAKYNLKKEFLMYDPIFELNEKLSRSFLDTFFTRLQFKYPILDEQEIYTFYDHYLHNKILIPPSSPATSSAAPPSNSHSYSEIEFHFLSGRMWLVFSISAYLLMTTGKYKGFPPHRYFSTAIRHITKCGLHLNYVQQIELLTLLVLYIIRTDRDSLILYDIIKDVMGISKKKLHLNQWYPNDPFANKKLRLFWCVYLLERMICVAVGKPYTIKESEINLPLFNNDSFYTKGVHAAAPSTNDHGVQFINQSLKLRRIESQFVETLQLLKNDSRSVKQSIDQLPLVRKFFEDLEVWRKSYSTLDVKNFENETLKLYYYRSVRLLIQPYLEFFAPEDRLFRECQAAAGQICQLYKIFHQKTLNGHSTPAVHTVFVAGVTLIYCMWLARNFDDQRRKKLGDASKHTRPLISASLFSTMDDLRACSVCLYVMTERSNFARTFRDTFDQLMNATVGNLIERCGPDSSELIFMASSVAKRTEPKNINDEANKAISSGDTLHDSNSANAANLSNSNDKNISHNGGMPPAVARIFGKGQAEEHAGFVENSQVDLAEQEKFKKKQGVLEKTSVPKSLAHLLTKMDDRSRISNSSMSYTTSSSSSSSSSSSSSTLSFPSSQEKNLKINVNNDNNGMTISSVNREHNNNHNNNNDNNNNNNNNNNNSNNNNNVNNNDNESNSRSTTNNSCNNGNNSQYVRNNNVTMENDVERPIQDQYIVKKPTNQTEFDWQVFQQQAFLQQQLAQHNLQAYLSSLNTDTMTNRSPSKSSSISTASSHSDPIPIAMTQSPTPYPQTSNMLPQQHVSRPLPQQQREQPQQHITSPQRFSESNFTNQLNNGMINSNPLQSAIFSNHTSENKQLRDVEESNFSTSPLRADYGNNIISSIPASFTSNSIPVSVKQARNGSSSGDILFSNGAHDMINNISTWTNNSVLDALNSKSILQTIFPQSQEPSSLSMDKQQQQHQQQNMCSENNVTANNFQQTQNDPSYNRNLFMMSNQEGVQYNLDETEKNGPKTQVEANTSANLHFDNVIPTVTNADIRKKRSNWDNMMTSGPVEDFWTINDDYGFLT

Sequence	PBM E-score
CGAAAGGC	0.0796
ACTCGGAG	0.428
CATATGGC	-0.0951
AACCGCAG	-0.0582
CGGATTCC	0.427
CAACTCCG	0.486
CCCCGGAG	0.48
ACTGCCCA	-0.151
CGGACAAG	0.383
ATTCCAAC	-0.176
AGTGCGGG	0.258
AGGTCCAA	-0.179
ACCGGAAA	0.369
AACTCTTC	-0.204
AACCGTGA	-0.0334
GGGACATA	0.0665
CTCCCAGC	-0.0468
GCTCTGGA	-0.1
AGGACTTA	-0.0757
GGCCGGTA	0.261
CATTTCCG	0.406
ATTTAAAA	0.114
ATCCGGGC	0.406
CGGGAGGA	0.25
GTACAACA	0.014

Sequence	PBM E-score
AAACTCCT	0.23
AGCCGGAT	0.404
AGGAGTCA	-0.121
ATTCCGTA	0.33
GCTGTCTA	-0.154
AGCCGGGA	0.272
CCCACCGA	0.00192
ACATCCGA	0.356
CACTCCTC	0.0388
AGCCGGAA	0.43
GTCTCCTA	-0.166
GTAGAAGA	-0.177
CCCTCCTA	-0.107
ATCCGACC	0.234
GGTCCAAC	0.00905
AGCCGGTC	0.134
GGGGGTTA	-0.28
GCTTCTAC	-0.123
AATTCTCC	0.407
AATTTCCG	0.448
AGTCCGAC	0.431
GTCTCCGA	0.417
CGCCGGAC	0.447
GTATCGCA	-0.0427
AAGTTCAA	0.118

Sequence	PBM E-score
AAAATCCC	0.263
AGGGATTA	-0.223
ACTCGGCG	0.256
AGGATTTA	0.00139
CTCCGCAA	0.409
ACCGCCGC	0.235
CGATTCCC	0.226
CGTGATGC	0.073
GAATGCAA	0.00843
AAACCTCC	0.147
CGACCACG	0.0345
ACACTCCT	-0.0208
GAGGCTAA	0.0333
AAGGAGAT	0.0883
GCCACCAA	-0.0527
GATTCCCA	0.0255
ATCCGGCA	0.369
AGCCCTTA	-0.232
AATCGGCA	0.304
ATTGCATC	-0.105
CTACGGAC	0.261
GTCCCCGA	0.217
ATCAGAGC	-0.0306
ACGGCCCC	-0.034
CCGTCGGA	0.415

Sequence	PBM E-score
CAACACCG	0.212
GAGTCCGC	0.363
AGTGGGAG	-0.221
CGTATCAG	0.0563
CCCCGGCC	0.287
ACGCTCCT	-0.237
GTGGAGTA	-0.135
CGGAACAG	0.388
ATCCCCCG	0.3
CTCACGGA	0.264
AACTGTGG	-0.0559
ATGCGCTC	-0.034
ACCCGGAT	0.238
CACCGAGA	0.034
CTTTCGGC	0.239
GTACTTTA	-0.191
GACAGTCC	0.0326
ATCGGAAT	0.443
CATTTTCG	0.173
CTGTCGGC	0.35
CGGATTAA	0.39
CCGGGGGA	0.378
CTAGGCTA	-0.193
AGGAGCGA	-0.0963
ACGCGGAG	0.421

Sequence	PBM E-score
ACTCCGCC	0.475
ACCGCGAC	0.0815
TCCGGGAA	0.419
AACTCCGT	0.486
GACTCGGA	0.4
ACATTCAA	0.0683
GTTTCCGA	0.369
CGCCGGAG	0.459
AGCCCGAC	0.152
AAACTGCC	-0.0969
CAGAATGG	-0.0518
AAGTTACT	0.0192
ATTTCTGC	0.184
AGGAGGCC	-0.164
CACCGGTG	0.306
GGACTTAC	0.305
GCCGGTGA	0.298
CAGTCTCA	-0.126
CTGGAGCC	0.0766
CGTTTTGA	-0.142
CACACCCA	-0.107
CACCGAAA	0.184
CAGAGACG	-0.0283
CCACTGAA	0.0461
AGTTGCGC	0.233

Sequence	PBM E-score
GCTCTCCC	-0.0961
CCGCCCCC	0.168
AGGAGCGC	-0.0703
ATTTCCAG	0.0814
ACCCTAAA	0.099
ACTTCAGA	-0.0177
GCCGCAGA	0.143
TGGAGCAA	-0.111
CATCCCGA	0.262
GCGCCGTA	0.231
ATATGCTA	-0.0729
TCCGAACA	0.429
AACGGAGT	0.448
ACCCCGGT	0.385
GCATTGGA	0.0238
CCGTTGAC	0.0534
GCATACCC	-0.0377
ACTCGGAA	0.398
CAGGACCG	0.0623
GAGGGTCC	0.173
CTCGGTGC	0.0178
AGTCCGTG	0.343
CCTCGACG	-0.00055
ATCCGAGA	0.299
ACCACTTA	-0.0492

Sequence	PBM E-score
TCCGGTAA	0.44
AAAGCTAT	-0.0422
ATTATCCC	0.0767
ATCCTCCG	0.431
GGCCCGGA	0.395
GCGGCGAA	0.378
ATCGGATG	0.329
ATATCGGG	0.313
CTGTCGGA	0.404
AAATATCT	0.00279
CGCTTTTA	0.129
CCCTCTAG	-0.311
ACTCGCAT	-0.0232
AGGGCTAA	-0.0787
TCAATTCA	-0.0799
AGACTCCT	-0.224
GACTTGAC	-0.059
CAGTCCGG	0.367
ATCCGGTC	0.346
CCCACCGC	0.225
GGGCTACA	-0.0376
CGGCCGGA	0.424
CTCCGCGA	0.403
GCGCGGGA	0.248
GATCGGTA	0.265

Sequence	PBM E-score
ACGATGCA	-0.0494
CCGGGTTC	0.337
ATGTCCGC	0.403
ACACCAAC	-0.126
CCAGCGCA	0.0176
CAAATCCG	0.381
ATGCACAC	-0.153
AAACCCGC	0.287
GCCGAAAA	0.359
GACGGTAA	0.127
CGGAACAC	0.353
AGAGTCAC	-0.333
AGGACCGC	0.227
CACGGAGC	0.403
GCTCCGTA	0.405
CGACTCCA	-0.0167
GATCGGGA	0.227
CAACCGGA	0.414
CATCCACG	-0.153
TCCCTTAA	-0.263
CGGATATC	0.366
CTCAAGTC	-0.225
CAACTCTC	-0.0583
CGCCTCGC	0.0203
ATCTAGTG	-0.173

Sequence	PBM E-score
GCCCGGAA	0.423
GACGGCGC	0.169
AACTCAGT	-0.15
AGCGCAGG	0.169
GCGGATTA	0.261
CAGTGGCG	0.0163
GCGCAGTA	0.0804
TAAGGAAA	-0.131
CGGAGAGC	0.389
CCGCGGGA	0.393
ATGGAGTA	0.0152
AACGCCAA	-0.0358
CGCCGATC	0.377
AATGGTAA	0.0806
CCGCGCCC	0.191
ATCCGGTA	0.294
ACGCCCCG	0.229
AAAAGAGA	-0.223
AAGTAGGA	-0.313
TCAAAGCA	-0.174
CAGTCCGA	0.402
ATCCCGGA	0.44
CACTCCAC	-0.139
AAATCCGT	0.362
CGGAGGTA	0.426

Sequence	PBM E-score
AACTTGTC	0.0361
CCCGGAGG	0.439
ACATTGAG	-0.114
CCGGAGCC	0.422
GAAGCTAC	-0.144
ATGCCGGC	0.372
AGACTAAT	-0.0793
AGAACGGA	0.256
ACTTTGCC	0.0108
AATCCGGA	0.466
TCCCCGAA	0.357
AATCTCCT	0.0721
AGCTAAGC	-0.164
AACGCCGA	0.433
ATCTCGGG	0.278
TAACCGTA	-0.0936
ACTTCCGG	0.435
AAATCCAG	-0.0486
CGACTCCG	0.406
CCCGGAAC	0.4
GCCGGAAC	0.432
ATTTTAAA	0.0686
ATTCGGAA	0.36
ACTCCGGG	0.481
CGTCCGAG	0.296

Sequence	PBM E-score
GCGCATAA	-0.0332
TCCGGAGA	0.483
AATGGGTG	-0.0286
TGGAGGAA	-0.131
AGACCGGA	0.335
GCCTATAA	-0.116
CTCTTTTC	-0.0672
AGGAGTGA	-0.0619
GTGGGTGA	0.0373
ATCCTCCA	-0.301
ACGCCGTC	0.276
CATCCCAC	-0.135
AATCGGCC	0.24
AGCAGCCA	-0.259
GATCGGGC	0.184
AGTCCGTA	0.328
AACTCCGA	0.496
GCATCGGA	0.437
CCCCGGAA	0.406
ACGCCGGC	0.421
CCGGGAGG	0.261
ATATCTCA	0.0231
AGTGAGCC	-0.162
GCTATCAC	-0.108
CTTGCAAA	0.034

Sequence	PBM E-score
CTCGGCGA	0.354
CACCGGTA	0.297
AGCGCTCC	0.0243
CGAGAATA	0.0398
CAAGTGCA	-0.362
TGCCGAAA	0.325
ACATTGCA	-0.0533
CTGACATC	-0.0317
CCGGATAC	0.384
AATCGGAG	0.466
ACACCGGA	0.416
CGCAATTA	0.23
GACCGGGA	0.359
CCGCCGTA	0.354
CGTATCCC	0.048
GCATGGCA	0.0442
TACGGACA	0.257
ATTCTCCC	0.0768
GATCCGGA	0.439
GAAGCCAA	0.0199
CACCGAAG	0.167
AAGGCCCG	0.128
ACCTCCGC	0.425
AAAGTCCG	0.482
ACCGGACC	0.384

Sequence	PBM E-score
AAGCCCGC	0.266
ATAGACCG	0.0141
TAAAGACA	-0.186
GCTACCCA	-0.196
CATCGGAG	0.457
ATTGAACG	-0.114
ACCTAACC	0.0688
CGGGCCCG	0.398
GGGATTAA	0.223
GACTGGAA	-0.161
AGTCCGAT	0.458
ACTAGTGG	-0.0388
CGGCGCCG	0.461
CATTTCCA	-0.0597
ATGGAGAA	0.148
ATACTCCA	-0.0317
AGACCCAC	-0.00095
ATGGTGTG	-0.23
ACTGGTGC	-0.0757
CGGAGTCC	0.464
ACGACGCG	0.0212
ATCCCTAA	-0.254
AGGTTCAG	0.0375
GGCTCCCA	-0.145
CGCGTTAA	0.0131

Sequence	PBM E-score
AATGCCGC	0.352
CCGGCCGC	0.327
ACCAGGGC	-0.178
AACCCCGA	0.431
CGTTAGAC	-0.0149
CGGACCGA	0.409
CTGATCTC	-0.0675
CACCGACC	0.192
AGGTCCAG	-0.113
ACCCGGCA	0.174
CATGCTAG	-0.256
CATGGCCG	0.224
ATTGGAAG	-0.0562
ATCCCCTG	-0.16
AATGTCCA	-0.115
GGTAGAAA	-0.0702
CTCTCCCA	-0.148
CGGCGGCA	0.281
ATCAGAGA	-0.213
AGGAGATA	-0.016
TATCCGAA	0.371
AACTGCCA	-0.249
ACTGCTAA	-0.185
